The source made the active and inactive calls.
Columns and labels:
[1] = small molecules captured by biotinylated probe aFSTL3 – biochemical, small-molecule microarray, fluorescence 635/667, stem cell growth factor project, primary screen (AID 1064); conditions: higher = more signal;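 further: measures binding of the biotinylated anti-FSTL3 antibody to printed compounds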
[2] = binders from COS7 lysate, DM2A8 probe, primary screen, torsin A project, cell lysate, small-molecule microarray, fluorescence 635/667 (AID 1065); conditions: higher = more signal, COS7 lysate expressing mutant human TOR1A
[3] = small molecules captured by biotinylated probe aFGF2 – biochemical, small-molecule microarray, fluorescence 635/667, stem cell growth factor project, primary screen (AID 1067); conditions: higher = more signal;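 further: measures binding of biotinylated aFGF2 protein to printed compounds on slides; z-score merges feature fluorescence and signal-to-noise across triplicate slides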
[4] = small molecules captured by biotinylated probe aFGF10 – biochemical, small-molecule microarray, fluorescence 635/667, stem cell growth factor project, primary screen (AID 1071); conditions: higher = more signal;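 further: score merges 667 nm spot intensity and signal to noise from triplicate slides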
[5] = target: Neurogenic locus notch homolog protein 2 (Homo sapiens) (UniProt Q04721); assay: small molecules binding Notch2 protein – biochemical, small-molecule microarray, 635 nm fluorescence, stem cell growth factors, primary screen (AID 1073); conditions: higher = more signal
[6] = target: Pro-neuregulin-1, membrane-bound isoform (Homo sapiens) (UniProt Q02297); assay: small molecules binding neuregulin-1 protein – biochemical, small-molecule microarray, fluorescence 635/667, psychiatric disease protein project, primary screen (AID 1075); conditions: NRG1 binding, 635 nm fluorescence, higher = more signal;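 further: score combines 667 nm spot fluorescence with signal to noise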
[7] = system: Neuregulin-1 EGF-like domain; assay: small molecules binding NRG1 EGF domain – biochemical, small-molecule microarray, 635 nm fluorescence, primary screen (AID 1081); conditions: higher = more signal;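 further: binding of the protein to compounds printed on small-molecule microarray slides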
[8] = FRG1 expression reporter modulators in myotubes – cell-based, C2C12 myotubes, firefly/Renilla luciferase, luminescence, FRG1 inhibition for FSHD, primary screen (AID 1084); conditions: FRG1 promoter luciferase, higher = more signal, called active from +8 up or from −8 down
[9] = small molecules captured by biotinylated probe aFST – biochemical, small-molecule microarray, fluorescence 635/667, stem cell growth factor project, primary screen (AID 1086); conditions: higher = more signal;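 further: score merges 667 nm fluorescence with signal-to-noise of each printed compound spot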
[10] = binders of probe aHhip on microarray, primary screen, stem cell growth factor project, biochemical, small-molecule microarray, fluorescence 635/667 (AID 1087); conditions: higher = more signal;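 further: score merges spot fluorescence at 667nm with spot signal to noise ratio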
[11] = system: PRMT1 (protein arginine N-methyltransferase 1); assay: small molecules binding arginine methyltransferase PRMT1 – biochemical, small-molecule microarray, 635 nm fluorescence, primary screen (AID 1088); conditions: higher = more signal;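 further: binding of Prmt1 protein to compounds spotted on small-molecule microarray slides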
[12] = growth effects on S. cerevisiae YJM789 – YJM789 clinical isolate, OD600, 24 h, basal, primary screen (AID 1089); conditions: higher = more signal, called active from +8 up or from −8 down;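 further: growth of clinical yeast isolate S. cerevisiae YJM 789 seeded 1000 cells per well; test concentration not given here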
[13] = S. pombe growth modifiers, basal conditions – strain 972, OD600, 24 h, no modulator, primary screen (AID 1090);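 further: basal condition with compound alone and no growth modifier present; test concentration not given here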; conditions: S. pombe 972 growth, higher = more signal, called active from +8 up or from −8 down
[14] = budding yeast growth modifiers under rapamycin – strain BY4716, OD600, 96 h, primary screen (AID 1091); further: test concentration not given here; conditions: S. cerevisiae BY4716 + rapamycin, higher = more signal, called active from +8 up or from −8 down
[15] = target: Torsin-1A-interacting protein 2 (Homo sapiens) (UniProt Q8NFQ8); assay: small molecules binding lysate-expressed LULL1 – cell lysate, human LULL1 lysate, 635/667 nm fluorescence, primary screen (AID 1092); conditions: small-molecule microarray, hLULL1 lysate binding, 635 nm fluorescence; higher = more signal;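 further: probe is lysate of COS7 cells overexpressing human LULL1; score merges per-feature 667 nm fluorescence with signal-to-noise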
[16] = optical density change of DRC41 E. coli – strain DRC41, OD650, 24 h, E. coli filamentation project, primary screen (AID 1093);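 further: MC1000 strain lacking acrAB efflux and sulA so SOS filamentation is blocked; test concentration not given here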; conditions: E. coli DRC41 growth, higher = more signal, called active from +8 up or from −8 down
[17] = probe aLefty2 binding to arrayed compounds – biochemical, biotinylated probe, 635/667 nm fluorescence, primary screen (AID 1094); conditions: small-molecule microarray, higher = more signal;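 further: score merges spot fluorescence near 667 nm with spot signal-to-noise ratio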
[18] = system: Noggin (protein binding on small-molecule microarray); assay: small molecules binding Noggin protein – biochemical, 635/667 nm fluorescence, primary screen (AID 1095); conditions: 635 nm fluorescence, higher = more signal;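 further: score merges 667 nm feature fluorescence with signal to noise over triplicate slides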
[19] = target: Neurogenic locus notch homolog protein 3 (Homo sapiens) (UniProt Q9UM47); assay: small molecules binding NOTCH3 protein – biochemical, 635/667 nm fluorescence, primary screen (AID 1096); conditions: small-molecule microarray, 635 nm fluorescence, higher = more signal
[20] = probe aEGFR binding to arrayed compounds – biochemical, biotinylated probe, 635/667 nm fluorescence, primary screen (AID 1097); conditions: small-molecule microarray, higher = more signal;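 further: probe is a biotinylated anti-EGFR antibody binding compounds printed on slides; score combines fluorescence near 667 nm and signal to noise of each spot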

Sequence of Neurogenic locus notch homolog protein 3 (Homo sapiens) (Q9UM47 whole entry, looked up): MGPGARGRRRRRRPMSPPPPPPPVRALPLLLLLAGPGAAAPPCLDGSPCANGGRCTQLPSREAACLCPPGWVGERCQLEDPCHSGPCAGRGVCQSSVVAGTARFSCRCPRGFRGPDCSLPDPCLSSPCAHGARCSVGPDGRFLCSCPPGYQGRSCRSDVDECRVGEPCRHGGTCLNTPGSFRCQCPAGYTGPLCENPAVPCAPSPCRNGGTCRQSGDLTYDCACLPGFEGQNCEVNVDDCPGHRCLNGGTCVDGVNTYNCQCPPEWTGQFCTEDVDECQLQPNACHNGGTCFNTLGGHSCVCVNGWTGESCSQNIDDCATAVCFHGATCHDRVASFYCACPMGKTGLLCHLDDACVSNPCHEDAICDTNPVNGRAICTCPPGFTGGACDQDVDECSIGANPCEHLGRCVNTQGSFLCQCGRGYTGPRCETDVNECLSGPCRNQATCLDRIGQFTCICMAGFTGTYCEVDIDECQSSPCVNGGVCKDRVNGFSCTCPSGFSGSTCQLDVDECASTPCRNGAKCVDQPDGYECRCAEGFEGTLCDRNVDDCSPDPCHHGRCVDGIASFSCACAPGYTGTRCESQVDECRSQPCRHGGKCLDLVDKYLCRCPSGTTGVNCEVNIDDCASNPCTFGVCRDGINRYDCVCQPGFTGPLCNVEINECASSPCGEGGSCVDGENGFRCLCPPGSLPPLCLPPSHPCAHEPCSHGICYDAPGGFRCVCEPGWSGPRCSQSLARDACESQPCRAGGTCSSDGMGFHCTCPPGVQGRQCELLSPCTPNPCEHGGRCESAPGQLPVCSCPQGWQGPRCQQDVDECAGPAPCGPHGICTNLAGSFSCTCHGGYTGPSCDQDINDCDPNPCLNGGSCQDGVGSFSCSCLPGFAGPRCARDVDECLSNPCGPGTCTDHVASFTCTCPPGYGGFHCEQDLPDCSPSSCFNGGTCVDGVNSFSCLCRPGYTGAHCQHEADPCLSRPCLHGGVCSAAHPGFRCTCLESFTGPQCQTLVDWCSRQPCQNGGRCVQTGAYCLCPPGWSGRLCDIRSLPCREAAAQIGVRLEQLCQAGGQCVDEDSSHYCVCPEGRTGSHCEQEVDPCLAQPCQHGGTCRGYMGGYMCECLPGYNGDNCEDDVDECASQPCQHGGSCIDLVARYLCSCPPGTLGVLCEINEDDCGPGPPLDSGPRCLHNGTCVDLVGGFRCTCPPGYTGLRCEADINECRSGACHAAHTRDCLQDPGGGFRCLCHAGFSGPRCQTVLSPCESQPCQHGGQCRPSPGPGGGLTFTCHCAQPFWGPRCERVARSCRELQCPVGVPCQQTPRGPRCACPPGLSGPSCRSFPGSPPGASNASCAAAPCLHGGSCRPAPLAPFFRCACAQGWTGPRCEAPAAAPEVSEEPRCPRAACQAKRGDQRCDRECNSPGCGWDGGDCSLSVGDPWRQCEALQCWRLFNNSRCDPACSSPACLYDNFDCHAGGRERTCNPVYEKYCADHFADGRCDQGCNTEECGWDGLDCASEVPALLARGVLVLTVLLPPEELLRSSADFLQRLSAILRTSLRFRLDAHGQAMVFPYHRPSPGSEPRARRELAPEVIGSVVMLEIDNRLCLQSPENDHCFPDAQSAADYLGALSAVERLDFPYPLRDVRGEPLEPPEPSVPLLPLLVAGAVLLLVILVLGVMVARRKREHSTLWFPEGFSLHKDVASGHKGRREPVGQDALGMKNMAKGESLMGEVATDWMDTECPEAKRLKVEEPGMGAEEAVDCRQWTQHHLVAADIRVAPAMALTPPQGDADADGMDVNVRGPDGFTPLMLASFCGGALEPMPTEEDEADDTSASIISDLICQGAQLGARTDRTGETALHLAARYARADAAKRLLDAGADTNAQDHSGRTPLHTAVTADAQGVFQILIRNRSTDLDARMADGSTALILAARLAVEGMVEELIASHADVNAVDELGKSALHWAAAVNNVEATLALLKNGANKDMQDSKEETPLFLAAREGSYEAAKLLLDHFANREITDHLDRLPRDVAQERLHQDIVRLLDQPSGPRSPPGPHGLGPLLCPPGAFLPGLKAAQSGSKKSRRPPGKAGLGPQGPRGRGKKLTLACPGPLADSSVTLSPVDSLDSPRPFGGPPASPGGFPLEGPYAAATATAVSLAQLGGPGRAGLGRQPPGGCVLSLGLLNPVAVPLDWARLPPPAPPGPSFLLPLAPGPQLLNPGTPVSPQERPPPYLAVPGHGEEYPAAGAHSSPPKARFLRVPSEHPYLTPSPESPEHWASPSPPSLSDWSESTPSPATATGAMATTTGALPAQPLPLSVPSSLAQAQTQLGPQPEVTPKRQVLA
Sequence of Neurogenic locus notch homolog protein 2 (Homo sapiens) (Q04721 whole entry, looked up, canonical isoform): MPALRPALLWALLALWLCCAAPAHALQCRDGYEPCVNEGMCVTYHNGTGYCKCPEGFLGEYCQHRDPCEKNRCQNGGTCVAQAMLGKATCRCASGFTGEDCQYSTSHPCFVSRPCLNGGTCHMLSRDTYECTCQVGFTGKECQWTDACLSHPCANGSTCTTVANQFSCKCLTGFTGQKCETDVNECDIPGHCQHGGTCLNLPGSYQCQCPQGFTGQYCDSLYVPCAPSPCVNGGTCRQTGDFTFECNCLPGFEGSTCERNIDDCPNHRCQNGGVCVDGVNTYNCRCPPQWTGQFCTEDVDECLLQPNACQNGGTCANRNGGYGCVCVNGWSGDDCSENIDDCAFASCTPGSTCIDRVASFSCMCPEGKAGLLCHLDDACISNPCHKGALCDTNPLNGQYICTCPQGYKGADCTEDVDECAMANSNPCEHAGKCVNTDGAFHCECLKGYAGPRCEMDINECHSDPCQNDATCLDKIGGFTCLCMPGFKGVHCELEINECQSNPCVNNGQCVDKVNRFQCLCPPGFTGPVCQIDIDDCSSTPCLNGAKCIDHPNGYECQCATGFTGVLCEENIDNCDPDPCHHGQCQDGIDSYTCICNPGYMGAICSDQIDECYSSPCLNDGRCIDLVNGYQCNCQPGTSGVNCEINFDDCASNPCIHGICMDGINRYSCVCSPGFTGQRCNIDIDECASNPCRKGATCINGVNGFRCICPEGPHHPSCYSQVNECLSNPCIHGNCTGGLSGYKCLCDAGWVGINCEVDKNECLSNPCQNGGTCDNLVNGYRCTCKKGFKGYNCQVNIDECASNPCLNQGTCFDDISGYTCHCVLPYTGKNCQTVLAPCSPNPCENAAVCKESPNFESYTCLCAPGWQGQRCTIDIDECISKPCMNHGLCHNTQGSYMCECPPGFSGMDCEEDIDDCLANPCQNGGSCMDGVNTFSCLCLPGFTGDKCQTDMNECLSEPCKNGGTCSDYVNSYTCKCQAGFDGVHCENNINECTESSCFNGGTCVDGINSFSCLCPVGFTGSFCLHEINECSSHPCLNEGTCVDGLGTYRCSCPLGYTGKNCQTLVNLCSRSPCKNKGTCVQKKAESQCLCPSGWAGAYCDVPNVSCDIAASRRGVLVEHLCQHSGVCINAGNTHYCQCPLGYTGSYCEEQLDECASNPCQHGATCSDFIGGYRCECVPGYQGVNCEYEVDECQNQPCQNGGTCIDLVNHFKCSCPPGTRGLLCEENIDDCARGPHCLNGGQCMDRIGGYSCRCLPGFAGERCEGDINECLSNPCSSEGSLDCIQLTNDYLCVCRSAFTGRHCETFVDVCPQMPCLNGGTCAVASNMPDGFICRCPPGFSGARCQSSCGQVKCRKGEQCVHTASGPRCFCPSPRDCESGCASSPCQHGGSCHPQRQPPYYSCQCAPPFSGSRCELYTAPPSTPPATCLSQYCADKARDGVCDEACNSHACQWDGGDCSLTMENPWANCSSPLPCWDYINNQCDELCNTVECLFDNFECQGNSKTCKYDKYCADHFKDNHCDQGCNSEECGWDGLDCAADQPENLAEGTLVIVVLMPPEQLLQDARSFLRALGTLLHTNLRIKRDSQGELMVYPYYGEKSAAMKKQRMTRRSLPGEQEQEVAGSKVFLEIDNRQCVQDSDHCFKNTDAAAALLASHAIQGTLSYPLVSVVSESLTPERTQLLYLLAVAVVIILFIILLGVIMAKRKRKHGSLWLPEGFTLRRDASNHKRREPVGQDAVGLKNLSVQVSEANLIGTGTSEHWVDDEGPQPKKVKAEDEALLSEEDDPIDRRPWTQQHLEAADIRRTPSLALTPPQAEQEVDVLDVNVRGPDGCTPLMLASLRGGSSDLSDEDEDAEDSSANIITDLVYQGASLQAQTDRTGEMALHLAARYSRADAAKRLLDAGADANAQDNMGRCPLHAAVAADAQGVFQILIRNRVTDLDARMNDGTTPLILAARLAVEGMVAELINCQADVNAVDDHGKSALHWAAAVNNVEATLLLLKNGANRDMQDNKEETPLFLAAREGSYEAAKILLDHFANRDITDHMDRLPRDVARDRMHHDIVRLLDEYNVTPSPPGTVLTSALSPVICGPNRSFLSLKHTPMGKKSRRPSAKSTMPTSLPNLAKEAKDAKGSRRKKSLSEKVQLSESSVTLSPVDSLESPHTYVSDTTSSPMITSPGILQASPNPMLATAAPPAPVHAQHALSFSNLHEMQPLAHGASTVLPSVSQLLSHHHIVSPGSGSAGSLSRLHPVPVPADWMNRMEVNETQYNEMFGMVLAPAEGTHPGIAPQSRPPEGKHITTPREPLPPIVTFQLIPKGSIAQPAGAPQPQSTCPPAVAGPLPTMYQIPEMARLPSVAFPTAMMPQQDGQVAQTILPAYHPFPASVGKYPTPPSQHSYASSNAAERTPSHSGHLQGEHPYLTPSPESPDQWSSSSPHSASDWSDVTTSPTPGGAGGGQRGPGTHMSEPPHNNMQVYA

Compound	composite z-score [1]	composite z-score [2]	composite z-score [3]	composite z-score [4]	composite z-score [5]	composite z-score [6]	composite z-score [7]	z-score [8]	composite z-score [9]	composite z-score [10]	composite z-score [11]	z-score [12]	z-score [13]	z-score [14]	composite z-score [15]	z-score [16]	composite z-score [17]	composite z-score [18]	composite z-score [19]	composite z-score [20]
COCCCNC(=O)[C@]1(CCS(=O)(=O)c2ccccc2)N=C(c2ccc(OCCCO)cc2)O[C@@H]1c1ccccc1N=[N+]=[N-]	1.42	0.769	0.263	1.11	0.984	0.977	1.01	4.31 (inactive)	1.98	-0.202	1.38	0.371 (inactive)	0.61 (inactive)	3.42 (inactive)	2.93	0.464 (inactive)	0.106	-0.122	0.349	0.287
COC(=O)[C@@]1(Cc2ccc(F)cc2)[C@H]2c3cc(C(=O)N4CCCC4)n(CCN4CNCC4=O)c3C[C@H]2CN1C(=O)c1ccccc1	0.144	1.56	0.0732	0.132	1.26	1.07	1.35	4.7 (inactive)	1.26	0.178	1.2	0.614 (inactive)	-0.198 (inactive)	0.316 (inactive)	3.97	-0.151 (inactive)	0.459	0.46	0.842	0.118
[N-]=[N+]=NCc1ccccc1C[C@@]1(C(=O)N2CCCCC2)N=C(c2ccc(OCCCO)cc2)O[C@@H]1c1ccccc1	0.0156	0.317	-0.0958	0.108	1.09	1.15	0.825	-3.91 (inactive)	0.301	-0.0457	0.424	0.591 (inactive)	1.08 (inactive)	32.6 (active)	2.2	0.685 (inactive)	-0.0261	-0.578	-0.426	0.159
O=C1NC(=O)C2C1C=CC(C(O)c1cccc3ccccc13)N2Nc1ccc(Cl)cc1Cl (stereo not given)	0.475	-0.974	-0.0752	0.51	1.49	1.53	1	-0.716 (inactive)	1.34	-0.0994	0.811	-1.94 (inactive)	-0.615 (inactive)	2.56 (inactive)	3.04	-1.43 (inactive)	0.162	-0.339	1.04	0.131
O=C1O[C@H](c2ccccc2)[C@H](c2ccccc2)N2[C@H]1[C@@H](C(=O)O)[C@]1(C(=O)Nc3ccc(C#CC4=CCCCC4)cc31)[C@H]2c1ccc(O)cc1	-0.261	-0.208	-0.0899	0.728	0.769	0.92	1.13	-0.179 (inactive)	0.189	-0.121	1.54	-0.206 (inactive)	-0.113 (inactive)	-0.776 (inactive)	2.65	-0.911 (inactive)	0.0169	0.653	0.966	-0.0353
